Screening data: PubChem BioAssay, National Center for Advancing Translational Sciences (NCATS)
BAZ2B block – qHTS Assay for Inhibitors of BAZ2B; AlphaScreen BAZ2B-H3K14Ac peptide displacement; Potency, µM (titrated, usually from 114 µM), for inactives: at the highest dose activity change, negative = inhibition, hits mostly inhibitors; actives 4.4% (n = 360,000); note: potency is the fitted concentration of half-maximal effect; % is set by controls: 0 for no effect and ±100 for the full control effect; nearly all actives have a fitted effect of over 60% in size
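Protein-peptide AlphaScreen: BAZ2B 50 nM, b-H3K14Ac 50 nM, 1x PBS pH 7.4 + 0.01% Tween-20. Preincubation 30 min RT; cpd 30 min RT (top 110 uM); beads 20 min RT, light-protected.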
PLK1 PBD inh – qHTS for Inhibitors of PLK1-PDB (polo-like kinase 1 - polo-box domain): Primary Screen; Serine/threonine-protein kinase PLK1 (Homo sapiens), P53350; Plk1 PBD binding of FITC phosphopeptide, fluorescence polarization; Potency, µM, for inactives: max response, negative = inhibition, actives largely listed as inhibitors; actives 2.8% (n = 360,000); AID 720504, 2013; note: potency is the fitted concentration of half-maximal effect; series mostly up to about 57 µM; % is set by controls: 0 for no effect and ±100 for the full control effect; nearly all actives have a fitted effect of over 65% in size
JMJD2A Tudor – qHTS Assay for Inhibitors of JMJD2A-Tudor Domain; Lysine-specific demethylase 4A (Homo sapiens), O75164; AlphaScreen JMJD2A-Tudor / H3K4me3 peptide binding; Potency, µM (titrated, usually from 114 µM), for the others: at the top dose activity change, negative = inhibition, usual class: inhibitors; actives 4.4% (n = 390,000); note: potency is the fitted concentration of half-maximal effect; % is set by controls: 0 for no effect and ±100 for the full control effect; nearly all actives have a fitted effect of over 50% in size
Target sequence (O75164 whole entry, looked up, the tested form may be a part): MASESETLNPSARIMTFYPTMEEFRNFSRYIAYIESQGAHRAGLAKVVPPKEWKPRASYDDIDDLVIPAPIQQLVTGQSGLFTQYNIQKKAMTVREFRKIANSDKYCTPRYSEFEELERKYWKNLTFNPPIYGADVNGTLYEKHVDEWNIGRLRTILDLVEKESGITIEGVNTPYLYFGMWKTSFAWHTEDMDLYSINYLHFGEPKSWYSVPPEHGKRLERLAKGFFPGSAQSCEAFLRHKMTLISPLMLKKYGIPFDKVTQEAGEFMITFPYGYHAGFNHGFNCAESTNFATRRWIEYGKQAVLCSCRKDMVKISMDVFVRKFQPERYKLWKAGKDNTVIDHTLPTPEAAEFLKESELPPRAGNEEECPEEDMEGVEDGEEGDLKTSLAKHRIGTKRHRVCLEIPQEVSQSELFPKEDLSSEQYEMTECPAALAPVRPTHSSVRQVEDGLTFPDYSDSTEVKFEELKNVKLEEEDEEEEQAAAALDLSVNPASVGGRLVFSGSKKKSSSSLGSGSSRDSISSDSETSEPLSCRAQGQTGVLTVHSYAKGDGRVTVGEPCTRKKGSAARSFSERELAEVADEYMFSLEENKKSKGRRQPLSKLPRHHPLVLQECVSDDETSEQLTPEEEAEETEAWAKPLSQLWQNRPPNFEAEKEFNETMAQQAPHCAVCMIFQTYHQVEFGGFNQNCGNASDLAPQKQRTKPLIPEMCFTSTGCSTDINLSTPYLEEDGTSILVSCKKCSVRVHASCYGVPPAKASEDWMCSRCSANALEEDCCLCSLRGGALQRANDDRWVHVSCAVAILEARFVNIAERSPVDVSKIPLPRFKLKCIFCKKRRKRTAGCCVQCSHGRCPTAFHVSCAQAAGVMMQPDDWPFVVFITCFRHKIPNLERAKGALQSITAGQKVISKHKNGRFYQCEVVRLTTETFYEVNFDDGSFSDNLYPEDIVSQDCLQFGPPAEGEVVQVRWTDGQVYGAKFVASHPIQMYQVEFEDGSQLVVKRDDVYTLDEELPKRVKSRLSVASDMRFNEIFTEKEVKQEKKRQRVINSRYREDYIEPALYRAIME
PI5P4Ka inh – qHTS for Inhibitors of phosphatidylinositol 5-phosphate 4-kinase (PI5P4K) | Phosphatidylinositol 5-phosphate 4-kinase type-2 alpha (Homo sapiens), P48426 | PI5P4Kalpha enzyme, ADP-Glo luminescence, 60 min; hits give low values | max response, % | actives 1.2% (n = 330,000) | AID 652105, 2013; active = max response of -50% or lower; inconclusive = between -30% and -50%; inactive = -30% or higher; note: value at the top dose of about 77 µM; % is set by controls: 0 for no effect and ±100 for the full control effect
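Luminescence from ADP-Glo served as readout of PI5P4Kalpha activity in a qHTS format. Reaction: enzyme, substrate, compound, ATP at 5 microM final, 60 min at RT.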
HP1b chromo inh – HTS for Inhibitors of HP1-beta Chromodomain Interactions with Methylated Histone Tails; Potency, µM (titrated, usually from 114 µM), inactives show at the top dose activity change, negative = inhibition, hits mostly inhibitors; Chromobox protein homolog 1 (Homo sapiens), P83916; actives 0.56% (n = 390,000); AlphaScreen HP1-beta / biotin-H3K9me3 peptide binding; note: potency is the fitted concentration of half-maximal effect; nearly all actives have a fitted effect of over 70% in size
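AlphaScreen: HP1-beta (50 nM) preformed 30 min with biotin-H3(1-18)K9me3 peptide (50 nM) in PBS pH 7.4, 0.01% Tween-20. Compound added for 30 min at RT, then streptavidin donor/nickel chelate acceptor beads (10 ug/mL) for 30 min.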
G9a inh – qHTS Assay for Inhibitors of Histone Lysine Methyltransferase G9a; Histone-lysine N-methyltransferase EHMT2 (Homo sapiens), Q96KQ7; G9a H3K9 monomethylation, AlphaScreen, 2 h; Potency, µM (highest dose often 102 µM), for inactives: at the highest dose activity, negative = inhibition, hits mostly inhibitors; actives 8.8% (n = 350,000); note: potency is the fitted concentration of half-maximal effect; % is set by controls: 0 for no effect and ±100 for the full control effect; nearly all actives have a fitted effect of over 75% in size
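Compounds were preincubated with 20 nM G9a for 15 min, after which biotinylated H3K9 peptide (500 nM) and SAM (20 uM) started a 2 h room-temperature reaction. Monomethylated product was quantified by antibody-based AlphaScreen chemiluminescence.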
Numbers without * were called inactive; ? = inconclusive; . = no result shown; [ ] = dose if it differs, or a comment. Hits are enriched below; roughly 12% of the tested compounds scored in any of these assays. Unless noted, calls come from the whole dose curve; as a rule, active = well fitted curve in the direction sought with a large enough effect; inconclusive = small, poorly fitted or top-dose-only effect, or another doubt; inactive = no such curve, though single readings can be large; an effect the other way counts as inactive or inconclusive.

SMILES	BAZ2B block	PLK1 PBD inh	JMJD2A Tudor	PI5P4Ka inh	HP1b chromo inh	G9a inh
CCCOc1ccc(CCc2n[nH]c(=S)n2-c2ccccc2)cc1	-33%	-19%	-24%	-1	24%	5.6µM*
Fc1ccccc1OCCCCN1CCCCC1	?	-6%	79µM*	0	-12%	50µM*
OC(CN1CCN(Cc2ccccc2)CC1)Cn1c2ccccc2c2ccccc21 (stereo unspecified)	?	-8%	?	15	?	?
CN(C)S(=O)(=O)c1cccc(NC(=O)c2cccc(S(=O)(=O)N3CCc4ccccc43)c2)c1	2%	-10%	-33%	2	17%	-3%[2.33 µM]
N#Cc1c(-c2cccnc2)c2c([nH]c1=S)CCCC2	-6%	12µM*	1.4µM*	-95*	?	0.71µM*
CCn1c(NC(=O)C2CCCCC2)nc2ccccc21	5%	1%	-22%	2	29%	4%[59 µM]
N=C1C(c2ccccc2)=C(O)CN1CCCO	-4%	24µM*	-21%	2	10%	-9%[59 µM]
Cc1ccc(Cl)c(OCCCCN2CCC(C)CC2)c1	.	2%	0%	3	33%	.
COc1c(C(=O)Nc2nnc(C3CC3)s2)csc1Cl	2%	-4%	-3%	5	23%	39%
Cc1nc(C)c(N)c(=O)[nH]1	-28%	-15%	-9%[11.4 µM]	8	29%	50µM*
CCc1nc2c(OCc3cc(Cl)cc(Cl)c3)cccn2c1N(C=O)Cc1ccccc1	.	10%	.	-9	.	.
CCOc1cc(/C=C/c2nc3cc(C)c(C)cc3s2)ccc1OCC(=O)N1CCOCC1	-25%	-17%	-14%	5	11%	13µM*
Cc1cc(CNC(=O)COC(=O)c2ccc(Cl)c(N)c2)cc(C)c1O	-17%	1%	-4%	7	19%	?
O=C(O)COc1ccccc1/C=N/NC(=O)c1cccc(S(=O)(=O)N2CCOCC2)c1	?	-11%	40µM*	?	0%	14µM*
CC(Oc1ccc(Cl)cc1)C(=O)Nc1ccc(S(=O)(=O)Nc2nccs2)cc1 (stereo unspecified)	-19%	-10%	-18%	1	-4%	-2%[59 µM]
Nc1nnc(CC(=O)N/N=C/c2ccc(-c3ccccc3Cl)o2)s1	-34%	-7%	-27%	-53*	19%	20%[59 µM]
Cn1cc(C(c2ccccn2)c2cn(C)c3ccccc23)c2ccccc21	35µM*	2%	22µM*	5	?	11%[12.7 µM]
COc1ccc(/C=C/C(=O)N2CCC(c3nc4ccccc4o3)CC2)cc1OC	-18%	.	-24%	.	6%	-7%[59 µM]
COc1ccc(CN2CCN(Cc3ccco3)CC2)c(OC)c1	40µM*	5%	3.2µM*	10	?	40µM*
COc1c(Cl)cc(Cl)cc1/C=C(\C#N)c1nc2ccccc2[nH]1	-1%	.	0%	.	1%	-4%[59 µM]
Cc1nccn1CC(O)COC1CCCCC1 (stereo unspecified)	32µM*	-8%	18µM*	-1	?	?
O=C(NNC(=O)c1cccs1)c1ccc(Cl)nc1	11%	-3%	-12%	-7	26%	-5%
COc1cc(NC(=O)c2csc(N)n2)cc(C(=O)Nc2cccc(C(F)(F)F)c2)c1	-8%	-18%	0%	-12	56%	-8%[12.7 µM]
